bovine MsrA act – activates bovine MsrA enzyme. AID 602163. purified bovine MsrA, absorbance read-out. 0.3% of 360,000 active. activation, % at 10.6 µM; in the data active means activation above about 7.5%
NadD block – blocks S. aureus nicotinate mononucleotide adenylyltransferase. purified NadD enzyme, colorimetric absorbance read-out. inhibition, % at 20 µM. 0.78% of 360,000 active. AID 602399; in the data active means inhibition above about 26%
rCAG binder-1 – r(CAG) repeat RNA binding. TO-PRO-1 dye displacement fluorescence. inhibition, % at 3 µM. 1.3% of 370,000 active;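 active means inhibition above the plate cutoff, the mean of all test compounds on that plate plus 3 SD, cut at about 35% in these data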;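 further: higher means more dye released from RNA so lower well fluorescence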
MsrA inhibitor – inhibits bovine methionine sulfoxide reductase A | AID 651718 | inhibition, % at 15.5 µM | purified bovine MsrA, absorbance read-out | 0.75% of 360,000 active; in the data active means inhibition above about 4.5%
rCAG binder conf – r(CAG) RNA repeat binding, confirmation; shares compounds with rCAG binder-1; TO-PRO-1 dye displacement fluorescence; inhibition, % at 3 µM; 70% of 4,300 active; AID 652065;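 active means inhibition above a per-plate cutoff, the mean inhibition of sample wells plus 3 SD, cut at about 35% in these data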;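 further: loss of TO-PRO-1 fluorescence as compound displaces dye from 1x1 AA loop RNA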
DNA CAG counter – counter-screen for rCAG RNA binders: DNA CAG dye complex inhibitors | 94% of 4,300 active | inhibition, % at 3 µM | shares compounds with rCAG binder-1 | AID 652068 | d(CAG) DNA oligo TO-PRO-1 dye displacement, fluorescence;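 active means inhibition above its plate's cutoff, the mean test-well inhibition plus 3 SD, cut at about 4.8% in these data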;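 further: hits displace the dye from DNA and so lower well fluorescence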
dCAG dye DR – disrupts DNA CAG TO-PRO-1 complex in dose response | 20% of 250 active | AID 686960 | DNA CAG/GTC duplex TO-PRO-1 dye displacement fluorescence | shares compounds with rCAG binder-1 | IC50, µM; in the data active means IC50 below about 10 µM
dCAG DNA bind – counter-screen for rCAG binders: DNA CAG TO-PRO-1 complex inhibitors, late stage. shares compounds with rCAG binder-1. AID 720649. 80% of 30 active. d(CAG) DNA duplex TO-PRO-1 dye displacement, fluorescence. IC50, µM
rCAG binder-2 – molecules binding r(CAG) RNA repeats, late stage dose response; shares compounds with rCAG binder-1; r(CAG) RNA TO-PRO-1 dye displacement, fluorescence; IC50, µM; 100% of 30 active; AID 720651
Each line names hits and unclear results; the compound was inactive in the other large screens (follow-up assays come after a bar, where shown); ! = repeats disagree. Rows were chosen to be rich in hits. Some 2.7% of all compounds tested hit in one or more screens of this group. Unless noted, how the calls were made is not given here.

Fc1ccc(Nc2nc(NCc3ccco3)c3ccccc3n2)cc1	none
COc1ccc(NS(=O)(=O)c2c(F)cc(F)c(Cl)c2F)cc1S(=O)(=O)N1CCCCC1	rCAG binder-1 39.9 | rCAG binder conf 35.9 | DNA CAG counter 11.1
CCCNC(=O)N[C@H]1CC[C@@H](CCn2cc(-c3cccc(F)c3)nn2)O[C@@H]1CO	none (no result: bovine MsrA act, NadD block)
CCN(c1cc(C)cc(C)c1)S(=O)(=O)c1nnc(NC(=O)c2ccco2)s1	rCAG binder-1 38.6 | rCAG binder conf 38.1 | DNA CAG counter 10.5
O=C(COC(=O)CCc1ccccc1)NNC(=O)c1ccccc1	none
O=C(CNc1ccc2ccccc2c1)N/N=C/c1ccc(C(=O)O)cc1	none
O=C(Nc1cc(S(=O)(=O)N2CCOCC2)ccc1O)c1ccc(S(=O)(=O)N2CCCCC2)cc1	rCAG binder-1 40.0 | rCAG binder conf 37.0 | DNA CAG counter 10.3
COc1ccc(S(=O)(=O)C(C#N)c2nc3ccccc3nc2N2CCCC(C)C2)cc1 (stereo unspecified)	rCAG binder-1 68 | rCAG binder conf 68 | DNA CAG counter 35
CCN(CC)C(=O)c1cc2c(=O)n3cccc(C)c3nc2s1	none
O=C(CCN1C(=O)S/C(=C\c2ccccc2)C1=O)Nc1ccc(S(=O)(=O)Nc2nccs2)cc1	rCAG binder-1 76.8 | rCAG binder conf 73.8 | DNA CAG counter 39.3
O=C1N=c2ccccc2=C1c1sc(Nc2ccc(O)cc2)nc1O	NadD block 32.8, rCAG binder-1 40.8 | rCAG binder conf inactive | DNA CAG counter 17.8
Cc1cc(C(=O)Nc2cccc([N+](=O)[O-])c2C)cs1	none
O=S(=O)(Nc1ncnc2sc3c(c12)CCC3)c1ccc(Cl)s1	rCAG binder-1 56.8 | rCAG binder conf 35.5 | DNA CAG counter 10.7
CCN1CCN(C2=C(NS(=O)(=O)c3ccccc3)C(=O)c3ccccc3C2=O)CC1	none
CC1(C(=O)NCCC#N)CCN1C(=O)C1(c2ccccc2)CC1 (stereo unspecified)	none
Cc1ccc(OCC(=O)NC2CCS(=O)(=O)C2)c([N+](=O)[O-])n1 (stereo unspecified)	none
CC[C@@H](C)[C@H](NC(=O)Cc1c(C)c2c(cc(C)c3c(C)c(C)oc32)oc1=O)C(=O)O	rCAG binder-1 35.2 | rCAG binder conf inactive | DNA CAG counter 5.7
O=C(OC12CCCN(C1)/C(=C/c1cccnc1)C2)C1CCCCC1 (stereo unspecified)	none (no result: bovine MsrA act, NadD block, MsrA inhibitor)
C=CCN(C(=O)COc1ccccc1)c1nnc(-c2ccncc2)s1	none
COc1ccc(S(=O)(=O)N2C[C@H]3CON(C)[C@H]3C[C@H]2c2ccc(-c3cc4ccccc4o3)cc2)cc1	none
O=C(CSc1nc2sc3c(c2c(=O)n1-c1ccc(Cl)cc1)CCC3)Nc1ccc(C(=O)O)cc1	rCAG binder-1 58.0 (no result: bovine MsrA act, NadD block, MsrA inhibitor) | rCAG binder conf 51.7 | DNA CAG counter 21.7
COc1cc(/C=C2/C(=N)N3N=C(CC(=O)N4CCOCC4)SC3=NC2=O)ccc1OC(C)c1ccccc1 (stereo unspecified)	none
O=C(O)c1cnn(-c2ccccc2)c1C(F)(F)F	none
O=c1c2ccccc2n(Cc2ccccc2)n1[C@@H](Cc1ccccc1)Cn1cc(-c2ccc(-c3ccccc3)cc2)nn1	none (no result: bovine MsrA act, NadD block, MsrA inhibitor)
COc1ccc(NS(=O)(=O)c2c(F)cccc2F)cc1S(=O)(=O)N1CCOCC1	none
COc1cc(C(=O)Nc2c(C(=O)O)[nH]c3ccc(Br)cc23)cc(OC)c1OC	rCAG binder-1 83.8 | rCAG binder conf 78.2 | DNA CAG counter 40.3
O=S(=O)(Nc1nc2ccccc2s1)c1cc(F)ccc1F	none
Clc1ccc(-c2nc3ccc(Br)cn3c2Cc2ccsc2)cc1	rCAG binder-1 42.8 | rCAG binder conf inactive | DNA CAG counter 7.8
O=C(Cn1cc(COc2ccc3ccccc3c2)nn1)NS(=O)(=O)c1cccc(OC(F)F)c1	rCAG binder-1 54.5 | rCAG binder conf 71.0 | DNA CAG counter 23.5 | dCAG dye DR 9.27
Cc1ccc(NC(=O)c2cccc(Oc3ccc([N+](=O)[O-])cc3)c2)c(C(=O)O)c1	rCAG binder-1 85.1 | rCAG binder conf 74.4 | DNA CAG counter 38.2
CN(C)CCN1C(=O)C2C(C(=O)Nc3cc(Cl)cc(Cl)c3)C3C=CC2(O3)C1C(=O)NC1CCCCC1 (stereo unspecified)	none
CCC1CN(C(=O)N2CCC(C(=O)NCc3cccc(F)c3)CC2)c2ccccc2O1 (stereo unspecified)	none
O=C(N/N=C/c1cc(Br)cc([N+](=O)[O-])c1O)c1ccc(NC(=O)c2ccc(F)cc2)cc1	NadD block 53.9, rCAG binder-1 43.2 | rCAG binder conf 78.0 | DNA CAG counter 40.9
COCCSc1nnc(NC(=O)C2CC(=O)N(CCc3ccc(F)cc3)C2)s1 (stereo unspecified)	none
O=C1CC(c2ccco2)CC(O)=C1C=Nc1cc(Cl)ccc1Cl (stereo unspecified)	none
O=S(=O)(N/N=C\c1cn(-c2ccccc2)nc1-c1ccccc1)c1ccccc1	rCAG binder-1 34.7 | rCAG binder conf 44.3 | DNA CAG counter 12.9
Cc1ccc(C2=NOC(=O)/C2=C\c2ccc(C)o2)cc1	rCAG binder-1 37 | rCAG binder conf inactive | DNA CAG counter 6.8
CCc1nnc(NS(=O)(=O)c2ccc(N/C=C/C(=O)c3ccc(OC)cc3)cc2)s1	rCAG binder-1 59.5 | rCAG binder conf 65.5 | DNA CAG counter 29.0
CCCCCc1c2c(cc(O)c1C(=O)O)OC(=O)c1cc(C(=O)CCCC)c(OC)cc1O2	rCAG binder-1 87 | rCAG binder conf 88 | DNA CAG counter 61
COc1cc(NS(=O)(=O)c2ccc(NC(=O)COc3ccc(C)cc3C)cc2)nc(OC)n1	rCAG binder-1 45.1 | rCAG binder conf 46.0 | DNA CAG counter 14.4
Cc1cccc(Cn2cc(CN3CC(N(C)CCCOC(=O)c4cc5ccccc5o4)CS3(=O)=O)nn2)c1 (stereo unspecified)	none (no result: bovine MsrA act, NadD block, MsrA inhibitor)
Cn1cnc([N+](=O)[O-])c1Oc1cccc2ccccc12	none

Screening results (PubChem)
